Screening results from PubChem BioAssay.
HSP90 refold inh – HSP90 inhibitors, primary screen, cell lysate, luminescence; actives 0.91% (n = 290,000); Heat shock protein HSP 90 (rabbit reticulocyte lysate; luciferase refolding); inhibition, % at 5.6 µM; Rabbit reticulocyte lysate, luciferase refolding luminescence, 3 h;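 active = inhibition above the screen-wide mean plus 3 SD, computed separately per campaign, cut at about 16% in these data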;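 note: 0% = DMSO wells and 100% = 60 µM geldanamycin wells; inhibitors lower the luminescence because luciferase stays unfolded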
LMP1 NFkB inh – EBV LMP1-driven NF-kappaB luciferase reporter inhibitors, primary screen, cell-based, luminescence, single point; LMP1-induced NF-kappaB luciferase reporter cells; inhibition, % at 12.5 µM; actives 0.69% (n = 350,000); AID 504558, 2011; in the data active = inhibition above about 41%;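 note: 0% = neutral control wells and 100% = reference inhibitor control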
TROY signal inh – inhibitors of TROY-driven NF-kB signaling, primary screen, Q293 LMP1-TROYcd cells, NF-kB luciferase, uHTS; inhibition, % at 10 µM; actives 0.98% (n = 360,000); Q293 LMP1-TROYcd NF-kB luciferase reporter, 4 h;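 active = compounds whose plate-normalised and pattern-corrected inhibition of the luciferase reporter signal at the single screening dose is 50% or more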
HSF1 inh – HSF1 inhibitors in luciferase reporter cells, primary screen, cell-based, NIH3T3, luminescence; NIH3T3-HGL HSE-luciferase, MG132-induced, luminescence 8 h; stronger effect = lower value; activity change, negative = inhibition, % at 7.5 µM (by protocol); actives 0.77% (n = 300,000);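 active = more than half of replicate wells show activity change below -50%, luminescence cut by over half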;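 note: luciferase reports HSF-1 transcriptional activity via heat shock element; 0% = median of DMSO wells and -100% = zero luminescence signal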
HSF-1 act – HSF-1 activators, primary screen, NIH3T3-HGL cells, MG132 stress, luminescence, single point; NIH3T3-HGL HSF-1 luciferase reporter, 8 h; 100% = twice DMSO control signal; activation, % at 9 µM; actives 1.7% (n = 300,000); AID 504408, 2011;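 active = mean replicate activation of at least 50% with a set share of replicates each reaching 50%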;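 note: 0% = median of the neutral control wells and 100% = twice that signal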
TWEAK Fn14 block – inhibitors of TWEAK-Fn14 signaling, primary screen, luciferase reporter cells, uHTS | TWEAK-stimulated Fn14 reporter cells, luciferase luminescence, 8 h | inhibition, % at 10 µM | actives 2% (n = 360,000); in the data active = inhibition above about 50%
* marks the source's active call; other numbers are inactive results; u = inconclusive; x = no result given. In the library only some 4.7% were active in any assay of this set; here they are far more common.

SMILES	HSP90 refold inh	LMP1 NFkB inh	TROY signal inh	HSF1 inh	HSF-1 act	TWEAK Fn14 block
Cc1ccc(-n2cnc(=O)c3cccnc32)cc1	0	-2	-9	-1	3	4
O=C(Nc1cccc(Cl)c1)c1csc([C@H]2C[C@H](O)[C@@H](CO)O2)n1	x	x	-46	x	x	-1
Cc1nc(N)sc1-c1csc(Nc2ccc(Cl)cn2)n1	12	-12	-13	-3	-8	16
Cc1ccc2nc(-c3ccc(C#N)cc3)c(Cc3ccccc3C(F)(F)F)n2c1	x	x	9	x	x	3
O=C(CSc1c2c(nc3ccc(Cl)cc13)CCCC2)NCCCN1CCOCC1	-2	-4	19	41	68*	2
CC(/C=N/N1CCN(c2ccc(C)cc2)CC1)=C\c1ccccc1	-2	11	7	5	-1	-1
COC(=O)c1ccc(/C=C(\C#N)C(=O)NC(C)c2ccccc2)cc1 (stereo not given)	7	9	29	-4	9	57*
CCCCN(C)CCNC(=S)Nc1ccc2nc(N3CCN(CC)CC3)cc(C)c2c1	-1	-35	-6	-4	-3	-17
NC(=O)N/N=C/c1cn(-c2ccccc2)nc1-c1cccnc1	6	x	x	-1	0	x
O=c1c2ccccc2nc(SCc2cc(F)cc3c2OCOC3)n1Cc1ccco1	-4	3	-2	4	26	-7
O=C(Nc1cccc(S(=O)(=O)Nc2ccccc2Cl)c1)c1ccc(Cl)nc1	6	23	28	-9	-14	63*
O=C(C[C@H]1C(=O)N(c2ccccc2)C[C@@H]1Cc1ccccc1)Nc1ccccc1	x	5	3	x	x	7
COc1ccc(NC(=O)COc2ccc3c(c2)OCO3)cc1	-4	8	-27	-21	-32	7
Oc1ccc(C=Nc2ccc3ncccc3c2)c(O)c1	5	x	x	6	2	x
CCn1c(-c2ccccc2)csc1=Nc1ccc(S(=O)(=O)O)cc1	1	-28	15	-4	-4	7
COc1cccc(CNc2ccc(N3CCCCC3)cc2)c1OC	-2	-21	3	x	x	-7
CC(=O)c1ccc(NCCC(=O)c2ccccc2)cc1	-1	-4	49	24	2	69*
Oc1ccc(N=Nc2ccc3c(c2)OCCO3)c2cccnc12	7	60*	76*	-3	-14	5
O=C(NC(=O)c1ccccc1Cl)C(=O)Nc1ccc(Cl)cc1	-4	1	-30	2	3	-29
COc1ccc(/C=N/Nc2ncc(-c3ccccc3)cn2)c(OC)c1	-2	9	-16	-1	4	-8
CC(C)c1onc(C(=O)NCCc2ccccc2)c1[N+](=O)[O-]	4	-6	-27	11	61*	-12
O=C(NC12CC3CC(CC(C3)C1)C2)c1ccc(-c2ccc(Cl)cc2)o1	9	-49	54*	4	9	36
O=C(NCCc1c[nH]c2ccccc12)c1ccc(Cl)cc1	2	-56	-26	35	59*	-56
Cc1ccc(N2C(=O)C3C4C=CC(CNC(=S)Nc5ccc(F)cc5)(O4)C3C2=O)cc1 (stereo not given)	2	-2	-10	25	21	11
COCCCN1C(=O)C(CC(=O)NCc2cccc3ccccc23)CC(C(=O)N2CCCCCC2)=C1C (stereo not given)	x	x	-16	x	x	-9
SMILES	HSP90 refold inh	LMP1 NFkB inh	TROY signal inh	HSF1 inh	HSF-1 act	TWEAK Fn14 block
CCc1nnc(NC(=O)CN2CCN(Cc3cccc(Cl)c3)CC2)s1	2	-5	1	3	6	0
O=C(N/N=C/c1ccccn1)c1[nH]c2ccc([N+](=O)[O-])cc2c1-c1ccccc1	0	7	54*	-11	-9	17
C=C(C)Cn1c(NCCC)nc2c1c(=O)n(C)c(=O)n2C	-6	0	8	-53*	-64	-15
COc1ccc(C=C(c2nc3ccccc3s2)c2nc3ccccc3s2)cc1O	2	-107	2	124	132*	50
CCNc1nc(NCC)n2c(SCC(=O)c3ccc(C(C)C)cc3)nnc2n1	-1	-10	7	-4	51*	11
Cc1cccc(NC(=O)c2ccc(COc3ccc4ccccc4c3)o2)n1	9	-6	-58	51	68*	-1
COc1cc(-c2cnc3c(NC=O)cc(-c4cccc(C(F)(F)F)c4)cn23)cc(OC)c1OC	x	x	39	x	x	75*
O=C(NCc1cccnc1)/C(=C/c1ccc(-c2cccc(Cl)c2)o1)S(=O)(=O)c1ccccc1	9	-12	-9	33	u	58*
O=c1c2c(nc3cc(-c4ccccc4Cl)[nH]n13)CCS2	-2	-14	-2	13	6	63*
O=C(CSc1nc2ccc([N+](=O)[O-])cc2[nH]1)NC1CCCCCC1	-1	-5	49	28	30	61*
COc1ccc(C(c2c(C)n(C)n(-c3ccccc3)c2=O)c2c(C)n(C)n(-c3ccccc3)c2=O)cc1O	1	x	x	3	12	x
O=C(O)c1cc(N/N=C/c2ccc(OCc3ccccc3)cc2)ccc1Cl	12	-24	-35	9	13	-26
Cc1n[nH]c(C)c1CCOc1ccc(C(C)C)cc1	-4	-2	10	47	100*	-6
Cc1nnc(SCC(=O)Nc2nsc(-c3ccc(C(C)(C)C)cc3)n2)s1	-1	-24	-31	22	51*	-3
CCOC(=O)c1sc(NC(=O)c2ccc(C)s2)cc1C	3	-69	-43	49	69*	-7
NC(=O)C1CCN(CC(O)COc2ccc(-c3ccccc3)cc2)CC1 (stereo not given)	2	-13	-20	-6	1	107*
CNc1nc(-c2ccc3c(c2)CCN3C(=O)c2cccc(F)c2)cs1	11	-15	-25	-1	5	-5
Cc1ccc(C(C)(O)CS(=O)(=O)Cc2ccccc2Cl)cc1 (stereo not given)	1	-6	-19	51	112*	5
O=C1C2CCCN2c2ccc(S(=O)(=O)N3CCOCC3)cc2N1Cc1ccccc1F (stereo not given)	2	36	5	5	0	-10
Cc1ccc(NC(=O)c2cc(-c3ccco3)on2)cc1C	0	-44	-57	39	55*	13
Cc1cc(N2CCCC2)c(F)cc1/C=C\[N+](=O)[O-]	-2	19	6	160	207*	19
COc1ccc(Cn2c(C3CCCCC3)nc3c(c(=O)c4ccccc4n3C)c2=O)cc1	2	x	x	-4	-15	x
Cc1ccnc(Nc2nc(-c3ccc(F)cc3)cs2)c1	13	-44	59*	44	80*	-20
O=C(Nc1ccc(S(=O)(=O)N2CCCC2)cc1)c1ccc(CN2CCc3ccccc3C2)cc1	4	18	33	-1	0	68*
CN(Cc1ccccc1)C(=O)N[C@@H](Cc1ccccc1)C(=O)O	4	-4	x	-8	-5	81*
